Our source for the composite z-score and z-score values is PubChem BioAssay.

Values joined by “and” are separate entries in the source; they are usually repeats but may differ in a detail not shown here. Equal entries are not always repeated. Active and inactive are the calls of the source. Unless noted, the rule behind the calls is not given here.

Assay [1] can be described thus: compounds binding Alexa647 anti-His antibody – biochemical, small-molecule microarray, 635 nm fluorescence, artefact control for SMM control protein annotation, primary screen (AID 1128).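 Note: score merges feature fluorescence with signal-to-noise for each printed compound spot.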 The following applies: higher = more signal.
In assay [2] the test system is Human papillomavirus type 1a E7 protein (residues 1-88). Kind of assay: HPV1a E7 small-molecule binders, primary screen, biochemical, small-molecule microarray, residues 1-88, 635 nm (AID 1129). The following applies: small-molecule microarray binding, fluorescence 635 nm; higher = more signal.
In assay [3] the target is Focal adhesion kinase 1 (Homo sapiens) (UniProt Q05397). As to the kind of experiment: PTK2 protein binding on printed compound slides – biochemical, small-molecule microarray, 635/667 nm fluorescence, BSA, DTT, primary screen (AID 1130).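 Note: composite of spot emission at 667 nm and signal to noise over triplicate slides.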 The following applies: 635 nm fluorescence, higher = more signal.
Assay [4] deals with Fibrinogen (Alexa647-labelled). Kind of assay: Alexa647-fibrinogen binding to printed small molecules – biochemical, small-molecule microarray, 635/667 nm fluorescence, artefact control for SMM control-protein annotation, profiling panel (AID 1131).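 Note: z-score merges 667 nm fluorescence with per-spot signal-to-noise over triplicate slides.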 The following applies: fibrinogen-A647 binding fluorescence, higher = more signal.
Assay [5] addresses Follistatin (Homo sapiens) (UniProt P19883). As to the kind of experiment: FST protein binding to printed compounds – biochemical, small-molecule microarray, 635/667 nm fluorescence, primary screen (AID 1132). The following applies: 635 nm fluorescence, higher = more signal.
The target in assay [6] is Fibroblast growth factor 2 (Homo sapiens) (UniProt P09038). As to the kind of experiment: basic fibroblast growth factor binding to printed compounds – biochemical, small-molecule microarray, 635/667 nm fluorescence, primary screen (AID 1133). The following applies: FGF2, fluorescence 635/667, higher = more signal.
Assay [7] is described as follows: JC-1 mitochondrial potential readout, lung cancer cells – cell-based, A549, JC-1 fluorescence, basal, 24 h, 100 nL, profiling panel (AID 1138).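 Note: A549 lung adenocarcinoma cells under basal conditions with no added stimulus; test concentration not given here.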 The following applies: higher = more signal.
The next assay relates to Lefty1. As to the kind of experiment: Lefty1 protein binding to printed compounds – biochemical, small-molecule microarray, 635/667 nm fluorescence, primary screen (AID 1139). The following applies: fluorescence 635/667, higher = more signal.
The test system of assay [8] is wheat germ agglutinin (Triticum aestivum), Alexa647-labelled. Kind of assay: Alexa647-WGA lectin binding to printed small molecules – biochemical, small-molecule microarray, 635/667 nm fluorescence, artefact control for SMM control-protein annotation, profiling panel (AID 1140).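 Note: score merges 667 nm feature emission with signal to noise over triplicate slides.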 The following applies: WGA-A647 binding, 635 nm fluorescence, higher = more signal.
For assay [9], the target named is Luciferin 4-monooxygenase (Photinus pyralis) (UniProt P08659). Kind of assay: inhibition of purified Photinus pyralis luciferase – biochemical, luminescence, purified enzyme, 2006 set, primary screen (AID 1141).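 Note: cell-free assay with purified firefly luciferase at 100 ng per well in PBS; test concentration not given here.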 The following applies: purified firefly luciferase, SteadyGlo luminescence, 30 min; higher = more signal, called active from +8 up or from −8 down.
Assay [10] relates to Wnt5a (protein binding on small-molecule microarray). Kind of assay: small molecules binding Wnt5a protein – biophysical, small-molecule microarray, 635/667 nm fluorescence, primary screen (AID 1142).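 Note: fluorescence read at 667 nm with signal to noise per printed feature.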 The following applies: 635 nm fluorescence, higher = more signal.
Assay [11] in a line: ATP-based viability of Huh7 replicon cells – cell-based, CellTiter-Glo luminescence, basal, 48 h, cytotoxicity control for HCV replication inhibitor project, primary screen (AID 1143).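 Note: Huh7 hepatoma cells carrying a hepatitis C replication reporter with no stimulus; test concentration not given here.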 The following applies: higher = more signal, called active from +8 up or from −8 down.
A short description of assay [12]: Pseudomonas biofilm growth suppression – PAO1 strain, BacTiter-Glo luminescence, LB-PBS, primary screen (AID 1144). The following applies: P. aeruginosa PAO1 biofilm, 12 h, higher = more signal.
A short description of assay [13]: basal CRE-LacZ reporter activity in PC12 – cell-based, unstimulated, primary screen (AID 1145). The following applies: no forskolin, luminescence, 4.5 h, higher = more signal, called active from +8 up or from −8 down.
A short description of assay [14]: forskolin-driven CRE-LacZ activity in PC12 – cell-based, CRE-LacZ reporter, forskolin-stimulated, primary screen (AID 1146).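 Note: PC12 cells with 6xCRE LacZ reporter stimulated by forskolin 10 µM; beta-galactosidase reporter signal reflecting CREB driven transcription.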 The following applies: luminescence, 4.5 h, higher = more signal, called active from +8 up or from −8 down.
Assay [15] deals with Streptavidin (Streptomyces avidinii) (UniProt P22629). Kind of assay: compounds binding control protein streptavidin – biophysical, small-molecule microarray, 635/667 nm fluorescence, artefact control for SMM compound annotation, primary screen (AID 1147).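 Note: signal reflects streptavidin binding to arrayed compounds as a control protein.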 The following applies: higher = more signal.
Assay [16] can be described thus: probe aInhba binding on compound microarray – biochemical, small-molecule microarray, 635/667 nm fluorescence, primary screen (AID 1148).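 Note: score merges 667nm spot fluorescence with signal-to-noise for antibody binding to printed compounds.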 The following applies: higher = more signal.
Assay [17] has as its target Torsin-1A (Homo sapiens) (UniProt O14656). As to the kind of experiment: TOR1A wild-type binding on microarray – cell lysate, small-molecule microarray, lysate, 635/667 nm, primary screen (AID 1149). The following applies: COS7 hTOR1A-WT lysate, 635 nm fluorescence, higher = more signal.
For assay [18] the target is unchanged. As to the kind of experiment: torsin A mutant lysate binding on microarrays – cell lysate, small-molecule microarray, COS7 lysate, 635/667 nm fluorescence, primary screen (AID 1150).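 Note: score pools 667 nm emission and signal to noise measuring lysate protein binding.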 The following applies: COS7 hTOR1A mutant lysate, 635 nm fluorescence, higher = more signal.
The test system of assay [19] is Sonic hedgehog protein (Shh). Kind of assay: Sonic hedgehog microarray binding compounds – biochemical, small-molecule microarray, 635/667 nm fluorescence, primary screen (AID 1151).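 Note: Shh protein binding to compounds spotted on small-molecule microarray slides; score combines spot fluorescence intensity with signal-to-noise across triplicate slides.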 The following applies: 635 nm fluorescence, higher = more signal.

Chain of Torsin-1A (Homo sapiens) (O14656 whole entry, looked up): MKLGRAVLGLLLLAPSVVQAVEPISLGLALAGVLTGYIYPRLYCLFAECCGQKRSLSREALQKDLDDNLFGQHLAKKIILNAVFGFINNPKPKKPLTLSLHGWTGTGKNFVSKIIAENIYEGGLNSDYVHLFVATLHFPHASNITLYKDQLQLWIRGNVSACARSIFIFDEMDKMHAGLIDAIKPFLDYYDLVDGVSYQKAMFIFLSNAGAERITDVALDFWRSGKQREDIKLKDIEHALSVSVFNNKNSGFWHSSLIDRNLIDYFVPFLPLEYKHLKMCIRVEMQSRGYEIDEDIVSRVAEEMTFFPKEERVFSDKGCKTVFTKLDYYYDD
Chain of Luciferin 4-monooxygenase (Photinus pyralis) (P08659 whole entry, looked up): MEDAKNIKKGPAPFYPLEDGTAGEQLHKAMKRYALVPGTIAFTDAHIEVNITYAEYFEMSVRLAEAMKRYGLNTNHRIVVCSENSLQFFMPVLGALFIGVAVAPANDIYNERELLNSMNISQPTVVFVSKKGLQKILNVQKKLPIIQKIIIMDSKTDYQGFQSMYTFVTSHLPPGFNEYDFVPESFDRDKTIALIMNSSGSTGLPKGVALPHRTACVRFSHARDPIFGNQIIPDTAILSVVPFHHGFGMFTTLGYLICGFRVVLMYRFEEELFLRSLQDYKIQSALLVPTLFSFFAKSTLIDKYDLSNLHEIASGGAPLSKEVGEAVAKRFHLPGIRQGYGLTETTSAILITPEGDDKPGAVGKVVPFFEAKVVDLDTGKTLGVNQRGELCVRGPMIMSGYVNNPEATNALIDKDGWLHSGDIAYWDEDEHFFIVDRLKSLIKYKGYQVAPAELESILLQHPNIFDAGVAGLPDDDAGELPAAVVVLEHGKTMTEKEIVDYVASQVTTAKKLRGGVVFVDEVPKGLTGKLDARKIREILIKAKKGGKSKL
Chain of Focal adhesion kinase 1 (Homo sapiens) (Q05397 whole entry, looked up): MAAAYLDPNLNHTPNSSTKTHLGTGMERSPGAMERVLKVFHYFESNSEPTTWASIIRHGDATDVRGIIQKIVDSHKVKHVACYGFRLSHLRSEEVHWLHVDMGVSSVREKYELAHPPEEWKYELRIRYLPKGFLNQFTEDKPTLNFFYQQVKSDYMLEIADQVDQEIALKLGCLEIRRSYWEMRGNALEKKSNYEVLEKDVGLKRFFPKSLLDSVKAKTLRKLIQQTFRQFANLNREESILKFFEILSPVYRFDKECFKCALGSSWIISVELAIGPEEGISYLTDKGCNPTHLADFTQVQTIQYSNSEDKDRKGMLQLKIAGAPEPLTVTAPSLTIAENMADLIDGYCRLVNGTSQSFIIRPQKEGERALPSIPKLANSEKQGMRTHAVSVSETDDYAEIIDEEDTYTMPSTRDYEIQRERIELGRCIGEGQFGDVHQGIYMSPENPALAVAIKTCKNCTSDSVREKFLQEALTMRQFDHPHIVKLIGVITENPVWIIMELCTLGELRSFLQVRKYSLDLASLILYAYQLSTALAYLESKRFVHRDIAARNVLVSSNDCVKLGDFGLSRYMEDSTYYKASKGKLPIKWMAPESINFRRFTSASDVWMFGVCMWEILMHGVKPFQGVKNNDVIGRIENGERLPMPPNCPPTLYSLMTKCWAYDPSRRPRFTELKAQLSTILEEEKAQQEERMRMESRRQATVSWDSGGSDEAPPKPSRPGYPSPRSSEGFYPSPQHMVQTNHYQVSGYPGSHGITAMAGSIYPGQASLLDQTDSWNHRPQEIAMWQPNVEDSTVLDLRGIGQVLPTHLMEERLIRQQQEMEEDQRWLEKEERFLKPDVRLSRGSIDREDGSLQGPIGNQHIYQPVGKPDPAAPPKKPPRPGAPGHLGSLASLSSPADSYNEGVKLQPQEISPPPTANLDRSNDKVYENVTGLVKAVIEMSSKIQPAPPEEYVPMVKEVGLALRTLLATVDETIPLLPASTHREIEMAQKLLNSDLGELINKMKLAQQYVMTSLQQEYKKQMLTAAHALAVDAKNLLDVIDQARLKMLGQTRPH
Chain of Follistatin (Homo sapiens) (P19883 whole entry, looked up): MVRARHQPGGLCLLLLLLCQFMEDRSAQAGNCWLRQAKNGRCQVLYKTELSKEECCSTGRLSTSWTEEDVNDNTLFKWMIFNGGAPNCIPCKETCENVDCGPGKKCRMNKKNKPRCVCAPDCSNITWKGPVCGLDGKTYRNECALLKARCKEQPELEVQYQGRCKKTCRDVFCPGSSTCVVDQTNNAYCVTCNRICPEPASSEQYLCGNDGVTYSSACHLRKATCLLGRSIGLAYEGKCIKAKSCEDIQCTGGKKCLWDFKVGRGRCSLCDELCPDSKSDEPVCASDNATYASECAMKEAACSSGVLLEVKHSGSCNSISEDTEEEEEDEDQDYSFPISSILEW
Chain of Fibroblast growth factor 2 (Homo sapiens) (P09038 whole entry, looked up): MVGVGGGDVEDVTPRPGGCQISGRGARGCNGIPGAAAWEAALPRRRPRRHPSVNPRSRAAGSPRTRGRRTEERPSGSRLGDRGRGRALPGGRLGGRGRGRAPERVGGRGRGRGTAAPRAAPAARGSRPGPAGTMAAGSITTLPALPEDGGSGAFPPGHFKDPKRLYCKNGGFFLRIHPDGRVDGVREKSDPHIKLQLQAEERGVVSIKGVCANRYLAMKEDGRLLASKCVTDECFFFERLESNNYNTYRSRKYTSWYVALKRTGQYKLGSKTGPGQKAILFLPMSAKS
Chain of Streptavidin (Streptomyces avidinii) (P22629 whole entry, looked up): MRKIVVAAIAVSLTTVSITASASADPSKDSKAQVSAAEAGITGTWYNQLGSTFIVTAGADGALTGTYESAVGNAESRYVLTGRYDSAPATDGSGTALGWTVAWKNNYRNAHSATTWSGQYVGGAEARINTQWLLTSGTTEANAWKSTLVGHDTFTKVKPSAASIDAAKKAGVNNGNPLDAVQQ

For `C=CCN(C(=O)C1N(c2c(Cl)cccc2CO)C(=O)C2C(C(=O)O)C3C=CC21O3)c1ccc(OC)cc1` (stereo not given), the composite z-score in assay [1] was 0.0132 and -1.11; in assay [2] it was -0.52 and -1.47; in assay [3], -0.542 and -1.13; in [4] it was -0.79 and -1.58; in [5], -1.08 and -1.26; in assay [6], -1.37 and -1.76. Moreover, the composite z-score with Lefty1 was -2.14 and -2.24; in assay [8], 0.174 and -1.28; in assay [10] it was -0.898 and -0.782; in assay [15], -1 and -1.55; in [16] it was -0.874 and -0.379; in the assay with Torsin-1A (Homo sapiens) [17], -2.69 and -1.75. Besides, the composite z-score with Torsin-1A (Homo sapiens) [18] was -1.94 and -1.61; in [19] it was -1.22 and -0.893. The z-score in assay [7] was -1.09 and 1.22; in [9] it was 1.4 (inactive) and -1.32 (inactive); in assay [11], -0.443 (inactive) and -0.172 (inactive); in assay [12] it was -0.927 (inactive) and -0.513 (inactive); in assay [13], -0.623 (inactive) and 0.0645 (inactive); in assay [14], -0.297 (inactive) and -0.684 (inactive).
For `COC(=O)C1=C(C)N(Cc2ccccc2)[C@]23O[C@](C(=O)OC)(C(=O)N2[C@@H]1c1ccccc1)[C@@H](C(=O)OC)[C@H]3C(=O)OC`, the composite z-score in [1] is 0.297 and 1.07; in assay [2] it was -0.813 and 0.143; in [3], -0.277 and 0.2; in assay [4], -2.79 and -0.188; in [5], -0.998 and 0.452; in [6], -0.179 and 0.403. The composite z-score is -0.625 and 0.747 with Lefty1; 0.753 and -0.487 in assay [8]; -0.13 and 0.206 in assay [10]; -0.895 and -0.188 in assay [15]; -0.188 and -0.218 in assay [16]; -0.0921 and 0.481 in the assay with Torsin-1A (Homo sapiens) [17]. Also, the composite z-score with Torsin-1A (Homo sapiens) [18] was -0.107 and 0.299; in assay [19], -0.652 and 0.611. Moreover, the z-score is 0.604 and 0.301 in assay [7]; -0.781 (inactive) and -1.8 (inactive) in assay [9]; 0.36 (inactive) and 0.333 (inactive) in assay [11]; -0.754 (inactive) and 0.0472 (inactive) in assay [12]; 0.745 (inactive) and -0.487 (inactive) in assay [13]; -0.998 (inactive) and -0.909 (inactive) in assay [14].
With `CC(C)OC(=O)C=C1C[C@@H](c2cccc(C(F)(F)F)c2)O[C@@H](c2cccc(C(F)(F)F)c2)O1`, the composite z-score in [1] was 0.143 and 0.877; in assay [2] it was 1.17 and 0.699; in [3], 0.805 and 0.224; in [4] it was 0.795 and 0.302; in assay [5], -0.618 and -1.57; in assay [6], -0.496 and -0.841. Further, the composite z-score in the assay with Lefty1 was -0.392 and -0.925; in assay [8], 0.627 and 0.443; in assay [10] it was 0.0895 and -0.51; in assay [15], 0.0863 and 0.0717; in [16], -0.0313 and -0.2; with Torsin-1A (Homo sapiens) [17] it was 0.704 and 2.6. Moreover, the composite z-score with Torsin-1A (Homo sapiens) [18] was 1.17 and 0.366; in [19] it was -0.0088 and -0.758. Besides, the z-score in assay [7] is 1.52 and 2.59; in [9], -0.864 (inactive) and 0.747 (inactive); in assay [11], -0.53 (inactive) and -2.72 (inactive); in assay [12] it was -0.539 (inactive) and 0.216 (inactive); in assay [13], -0.284 (inactive) and 0.379 (inactive); in assay [14], -0.126 (inactive) and 1.11 (inactive).
Take `O=C1C[C@]2(c3ccc([N+](=O)[O-])cc3)C(=O)N(Cc3ccccc3)c3cc(CO)ccc3[C@H]2N1C1CCCCC1`: the composite z-score was 0.0501 and 1.06 in assay [1]; 0.905 and 0.134 in assay [2]; 0.152 and 0.0229 in [3]; -0.437 and -0.106 in [4]; 0.585 and 1.41 in assay [5]; 0.368 and 1.02 in [6]. Moreover, the composite z-score was 0.507 and 0.482 in the assay with Lefty1; -0.329 and 0.59 in assay [8]; 0.0771 and 0.551 in assay [10]; -0.286 and -0.157 in assay [15]; -0.249 and 0.163 in assay [16]; 0.251 and 0.0218 in the assay with Torsin-1A (Homo sapiens) [17]. Also, the composite z-score with Torsin-1A (Homo sapiens) [18] is 0.22 and -0.0773; in [19], 0.837 and 1.22. Further, the z-score in [7] was -0.38 and 0.277; in assay [9], 0.302 (inactive) and -0.537 (inactive); in assay [11] it was 0.282 (inactive) and -5.67 (inactive); in assay [12], -0.19 (inactive) and -0.334 (inactive); in assay [13], -0.348 (inactive) and -0.152 (inactive); in [14], 1.03 (inactive) and -0.885 (inactive).
